Many of the other results were omitted from the sample, so hits are more common in it than they were.
VHR inh color: blocks the human dual specificity phosphatase VHR1. P51452. recombinant VHR phosphatase, colorimetric substrate read-out. inhibition, % at 20 µM. 0.7% of 50,000 active. AID 1992; in the data active = inhibition above about 60%
Target sequence (P51452 whole entry, looked up): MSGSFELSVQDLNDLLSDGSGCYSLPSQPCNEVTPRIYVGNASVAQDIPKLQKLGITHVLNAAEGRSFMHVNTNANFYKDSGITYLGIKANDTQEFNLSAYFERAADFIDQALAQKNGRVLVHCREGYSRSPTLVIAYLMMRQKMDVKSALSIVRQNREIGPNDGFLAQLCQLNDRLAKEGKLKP
Active calls of the source: *.

SMILES | VHR inh color
CN1C(=O)/C(=C\c2ccc(-c3ccc(F)c(Cl)c3)o2)SC1=S | -2
O=C1CS/C(=N/N=C/c2cc3c(cc2[N+](=O)[O-])OCO3)N1 | 0
c1ccc(Nc2nc(-c3ccncc3)cs2)cc1 | -20
COc1ccc(NC(=O)Cn2nc(C)c([N+](=O)[O-])c2C)cc1OC | -26
COc1ccccc1N(CC(=O)Nc1cccc(C)c1C)S(=O)(=O)c1ccccc1 | -12
COc1cccc(-c2cc(C(=O)Nc3nc4ccccc4s3)c3ccccc3n2)c1 | 68*
N/N=C1\CCCc2c1[nH]c1ccc(C3CCCCC3)cc21 | -16
CN(C)c1cnn(-c2ccccc2)c(=O)c1N | -10
COc1cc(/C=C2\C(=O)NC(=S)N(c3cccc(Br)c3)C2=O)cc(Cl)c1O | 26
COc1ccccc1N(CC(=O)NCCc1ccccc1)S(=O)(=O)c1ccccc1 | -18
CC(C)(C)c1ccc(-c2nc(-c3cccc([N+](=O)[O-])c3)no2)cc1 | -13
CCOc1cc(/C=C2/N=C(c3ccc(NC(C)=O)cc3)OC2=O)ccc1OCc1ccccc1 | 86*
Fc1ccc(NC(=S)NCCN2CCOCC2)cc1 | 91
CCOc1ccc(Nc2nc(-c3ccccn3)cs2)cc1 | -11
O=C(O)CN1C(=O)/C(=C/c2c(Cl)cccc2Cl)SC1=S | -20
COc1cccc(-c2cc(C(=O)Nc3ncccn3)c3ccccc3n2)c1 | 11
COc1ccc(Br)cc1CN1CCN(S(=O)(=O)c2ccccc2)CC1 | -16
O=C1NC(=S)N(c2ccc(Cl)cc2)C(=O)/C1=C/c1ccc(-c2ccc(C(=O)O)cc2)o1 | 19
CC1CCCN(C(=O)C(Sc2ccccc2)c2ccccc2)C1 (stereo unspecified) | -29
COc1ccc(/C=C2/NC(=S)NC2=O)c2ccccc12 | -25
COc1cccc(C(=O)N2CCN(Cc3ccco3)CC2)c1 | -19
O=C1NC(=S)/C(=C\c2ccc(-c3ccc([N+](=O)[O-])cc3)o2)S1 | 100*
COc1ccc(OC)c(N(CC(=O)Nc2ccc(C)cc2)S(C)(=O)=O)c1 | -14
O=C(/C=C/c1ccco1)NC(=S)NCc1ccccc1 | 75*
O=C1N=C(N2CCCC2)S/C1=C\c1ccc(O)cc1 | 3
SMILES | VHR inh color
Cc1ccc(OCC(=O)Nc2nc(-c3ccccc3)cs2)cc1C | 93*
COC(=O)c1ccc(COc2cc3oc(=O)cc(-c4ccccc4)c3cc2Cl)cc1 | 98*
Cn1c(-c2ccccn2)nc2ccccc21 | 0
O=C1C(=Cc2ccc(I)o2)C(=O)c2ccccc21 | 4
Cc1ccc(Nc2nc3ccc(C)cn3c(=O)c2/C=N/O)cc1 | 10
Cc1ccc(S(=O)(=O)N2CCN(C(=O)c3cccnc3)CC2)cc1 | 10
Cc1cccc(NC(=O)C2C(c3ccccc3)C2(Cl)Cl)c1C (stereo unspecified) | -11
N#C/C(=C\c1ccc(-c2ccc3c(c2)COC3=O)o1)C(N)=O | 35
O=C(O)C1C(C(=O)Nc2ccccc2)C2C=CC1C21CC1 (stereo unspecified) | -18
COc1ccc(-c2ccc(/C=C3/C(=O)NC(=O)N(c4ccccc4)C3=O)o2)c([N+](=O)[O-])c1 | 81*
N#C/C(=C\c1ccc(-c2ccc3c(c2)COC3=O)o1)c1nc2ccccc2[nH]1 | 64*
CCOC(=O)C1=NNC(C(=O)c2ccccc2)C1c1cccc(Br)c1 (stereo unspecified) | 37
CCOc1ccc(C(=O)Nc2ccc3ccccc3c2)cc1[N+](=O)[O-] | 14
O=C(O)C1Cc2c([nH]c3ccccc23)C(c2ccccc2F)N1 (stereo unspecified) | 4
COc1cccc(-c2cc(C(=O)Nc3sc(C)c(C)c3C(N)=O)c3ccccc3n2)c1 | 7
Cc1ccc(/C=C2/SC(=S)N(CCC(=O)O)C2=O)o1 | 13
CCOC(=O)c1ccc(N2NC(=O)/C(=C/c3ccc(Cl)c([N+](=O)[O-])c3)C2=O)cc1 | -9
O=C(CC1(C(F)(F)F)NN=C(c2ccccc2)S1)c1ccccc1 (stereo unspecified) | -31
COc1ccc(/C=C2\SC(N3CCCCCC3)=NC2=O)cc1OC | 9
O=C(Nc1ccc(-c2nc3ccccc3[nH]2)cc1)c1ccc(Cl)cc1 | 17
COc1cc(/C=c2/sc3nc4c(Br)c(C)c(C)cc4n3c2=O)ccc1OCC(=O)O | 8
O=C1C=C(NCc2ccc3c(c2)OCO3)CC(c2ccccc2)C1 (stereo unspecified) | 101*
O=C(N1CCSCC1)C(F)(F)C(F)(F)C(F)(F)C(F)(F)F | 0
COc1ccc(C2(CC(=O)O)CCOC(C)(C)C2)cc1 (stereo unspecified) | -6
COC(=O)C1C2C(=O)N(c3ccccc3)C(=O)C12c1ccc(Cl)cc1 (stereo unspecified) | -2
N#Cc1c(N)sc2c1CCN(Cc1ccccc1)C2 | 102*

Screening data from PubChem.
